Molecules are shown by their SMILES. Among all 4,900 compounds or so, about 200 (4.1%) were called active.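 Rule for the calls: active = thallium signal drop more than 5 SD beyond the mean of the no-compound control wells, seen in both duplicate plates; inactive = the rest.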 Only a sample is shown.

Sequence of Inward rectifier potassium channel 2 (Mus musculus) (P35561 whole entry, looked up): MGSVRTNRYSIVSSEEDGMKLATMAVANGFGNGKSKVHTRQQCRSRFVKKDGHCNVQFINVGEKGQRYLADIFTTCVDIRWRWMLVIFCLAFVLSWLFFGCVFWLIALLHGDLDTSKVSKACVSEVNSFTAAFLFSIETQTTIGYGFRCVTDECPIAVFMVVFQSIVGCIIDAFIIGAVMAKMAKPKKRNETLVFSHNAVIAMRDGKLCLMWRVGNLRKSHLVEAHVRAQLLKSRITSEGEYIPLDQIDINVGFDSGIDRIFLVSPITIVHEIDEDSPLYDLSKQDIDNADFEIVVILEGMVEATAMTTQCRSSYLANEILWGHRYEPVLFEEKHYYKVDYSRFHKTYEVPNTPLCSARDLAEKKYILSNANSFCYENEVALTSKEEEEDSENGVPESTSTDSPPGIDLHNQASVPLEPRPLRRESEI

This assay concerns the target Inward rectifier potassium channel 2 (Mus musculus) (UniProt P35561). Nature of the assay: mouse Kir2.1 channel inhibition, confirmation, selectivity assay for KCNK9 modulator project, cell-based, HEK293, thallium flux (AID 492993).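 For inhibition: signal is fluorescence rise after thallium addition divided by baseline fluorescence; plate controls were assay buffer only for no effect and full block by chlorpromazine control for full effect.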 The following applies: Kir2.1 cells, FluxOR thallium flux fluorescence, at 10 µM; active compounds read high.
By inhibition is commonly meant the change of the read-out against control, counted positive when it falls. `CCN(CC)S(=O)(=O)c1ccc(N(C)Cc2ccc(C(F)(F)F)cc2)nc1`: the inhibition entry was “inactive”.

For `Fc1cccc(Cl)c1CSc1ccc(-c2ccco2)nn1`, the inhibition result is “inactive”. As for `C=CCN(N=Nc1cccc([N+](=O)[O-])c1)c1cccc([N+](=O)[O-])c1`, the entry is “inactive”. As for `COC(=O)Cn1cnc2scc(-c3ccc(C)c(C)c3)c2c1=O`, the entry is “inactive”; as for `Cc1ccc(NC2CCCN(C(=O)CCC3(C)CC3)C2)cc1C` (centres undefined), “inactive”; as for `CCc1nnc(NS(=O)(=O)c2ccc(NC(=S)NC(=O)/C=C/c3cccs3)cc2)s1`, “inactive”. For `O=C(N/N=C/c1ccccn1)c1cccc(NC(=O)c2ccc(Cl)cc2)c1`, the inhibition entry was “inactive”. For the molecule `Cc1[nH][nH]c(=O)c1C(c1ccc(-c2ccc(Cl)cc2)o1)c1c(C)[nH][nH]c1=O`, the inhibition was 38% (active).

For the molecule `Cc1cc(Oc2ccc(Cl)cc2)nc(SCC(=O)c2ccccc2)n1`, the inhibition result was “inactive”. As for `COCCNc1cc(-c2ccccc2)nc2cc(-c3cccc(F)c3)nn12`, the entry is “inactive”. As for `CC(C)C(=O)Nc1cccc(NC(=S)NC(=O)C(c2ccccc2)c2ccccc2)c1`, the entry is “inactive”. As for `CC(C)(C)SCCSC1=CC(=O)CC(c2ccccc2)C1` (centres undefined), the entry is “inactive”; as for `CCCCN(CC)C(=O)C1CCCN(S(=O)(=O)c2cccc3nsnc23)C1` (centres undefined), “inactive”; as for `Cc1ccc(CN2CCN(/N=C/c3ccco3)CC2)c(C)c1`, “inactive”.

In the case of `CCC1=NN(C(=O)Cc2ccc([N+](=O)[O-])cc2)C(O)(c2ccc(Br)cc2)C1` (centres undefined), the inhibition entry is “inactive”. As for `COc1cc(Cl)c(S(=O)(=O)N2CCN(Cc3ccc4c(c3)OCO4)CC2)cc1Cl`, the entry is “inactive”; as for `C[C@@]12C(=O)N(c3cccc(Br)c3)C(=O)N1[C@H](c1ccc(Cl)cc1)[C@@H]1C(=O)N(C3CCCCC3)C(=O)[C@@H]12`, “inactive”.

On to `Cc1ccc(C2=NN(C)c3nc4ccccc4n3C2)cc1`, for which the inhibition entry was “inactive”. As for `COc1cccc(-c2nn(C)c3sc(C(=O)N4CCN(c5ccccc5)CC4)cc23)c1`, the entry is “inactive”; as for `O=C(Nc1ccc(Cl)c(Cl)c1)N1CC=C(c2ccccc2)CC1`, “inactive”. As for `CCOc1ccc(C(C)C)cc1S(=O)(=O)n1nc(C)cc1C`, the entry is “inactive”; as for `CCC(c1nnnn1Cc1ccco1)N(CCc1ccccc1)Cc1cc2cccc(C)c2[nH]c1=O` (centres undefined), “inactive”; as for `CC1=CC(C)(C)N(C(=O)CSc2nnc(-c3ccccc3)o2)c2ccc(C)cc21`, “inactive”. As for `O=C(Oc1ccc(Br)cc1C(=S)N1CCOCC1)c1cccc([N+](=O)[O-])c1`, the entry is “inactive”; as for `COc1ccccc1C(c1nnnn1C(C)(C)C)N1CCN(Cc2ccccc2)CC1` (centres undefined), “inactive”. With `CC1=C/C(=N\OS(=O)(=O)c2ccccc2)C=CC1=O`, the inhibition entry is “inactive”. For the molecule `CCCCCCCCn1c2c(c(=N)c3c1CCC3)CCCC2`, the inhibition is 84% (active).

On to `O=C(Nc1cc(Cl)cc(Cl)c1)C(NCCCO)c1ccccc1` (centres undefined), for which the inhibition result was “inactive”. Consider `CCc1cccc(C)c1N(C(=O)Cn1c(CO)nc2ccccc21)C(C)COC` (centres undefined), for which the inhibition entry was “inactive”.

The values are drawn from PubChem BioAssay AID492993 (Johns Hopkins Ion Channel Center, 2010).
